Target: AMP-activated protein kinase, AMPK (Homo sapiens) (UniProt P54646+O43741+P54619+Q9UGJ0+Q9Y478+Q13131+Q9UGI9)
Assay: AMP-dependent Kinase enzyme assay. An in vitro enzyme assay that detects ADP turnover that is directly proportional to AMPK activity. This uses naive AMPK that is activated during the assay with MK-8722
Type: functional
Design: scale not given: direction of the effect not stated beside the values
Conditions: 30 µM

| Structure (SMILES) | Percent Effect [%] |
| --- | --- |
| O=C(c1cncc(NCC2COc3ccccc3C2)n1)N1CCCC1 (centres undefined) | 8.04 |
| Cc1cc(C(=O)N2CCNC(=O)C2)c(C)n1Cc1ccccn1 | -10.9 |
| Cc1ccc(CNCc2nccn2C)c(OCC2CC2)c1 | 3.02 |
| COc1cccc(-c2ncc(CN3CCOCC(O)C3)s2)c1 (centres undefined) | 2.77 |
| Cc1ccc2nc(CNCCCOc3ccccc3)cc(O)c2c1 | 2.49 |
| C=C(C)COc1cccc(CNCc2nc3ccccc3c(=O)[nH]2)c1 | 1.56 |
| CCSCc1cccc(NCc2cccnc2)c1 | 5.73 |
| CCC(=O)NC(CC)c1ccccc1C (centres undefined) | 7.08 |
| O=C(O)[C@@H]1CN(CCOCCO)C[C@H]1c1ccccc1 | 1.29 |
| CC(C)(CNc1c(C#N)cnc2ccc(Cl)cc12)C(N)=O | 6.25 |
| O=C1C(N2CCOCC2)CCCN1Cc1cccc(C(F)(F)F)c1 (centres undefined) | 5.78 |
| CN(c1ncc(S(N)(=O)=O)s1)C1CCc2ccccc2C1 (centres undefined) | 5.32 |
| CCCS(=O)(=O)N1CCN(CCCO)CC1 | 89.9 |
| O=C(c1ccncc1)N1CCCC(C2=Nc3ccccc3S(=O)(=O)N2)C1 (centres undefined) | 8.81 |
| O=C(c1cc(-c2ccccc2)nc2onc(C3CC3)c12)N1CC[C@H](O)C1 | 4.85 |
| CC(CNC(=O)c1c[nH]nn1)Oc1ccc(Cl)cc1 (centres undefined) | 3.24 |
| Cn1ncc2c(N[C@@H]3C[C@@H]4CC[C@H]3C4)nc(-c3ccncc3)nc21 | 12.7 |
| N#CCc1ccc(NC(=O)N[C@H](CO)Cc2ccc(O)cc2)cc1 | 9.92 |
| CN1CCC(NC(=O)c2cc(F)cc(Cl)c2O)C1=O (centres undefined) | 11.4 |
| COc1c(C2CCCN2C(=O)c2ccc(C(N)=O)s2)c(C)nn1C (centres undefined) | -4.26 |

| Structure (SMILES) | Percent Effect [%] |
| --- | --- |
| CCn1c(C2CCCNC2)nn(CCn2cncn2)c1=O (centres undefined) | -3.33 |
| O=C(CCNCc1cccc2c1OCCCO2)NC1CCCC1 | -8.82 |
| CCCN(CCc1ccccn1)C(=O)Cn1cc(C)cn1 | 3.83 |
| COC1CCN(c2ccc(F)cc2CN(C)C(=O)c2cc[nH]n2)CC1 | 12.3 |
| COCCOCC1CCN(C(=O)c2ccc3[nH]cnc3c2)C1 (centres undefined) | -11.9 |
| CCNC(=O)c1ccc(NC(=O)N(C)Cc2cc(C)on2)c(C)c1 | 10.2 |
| Cc1nc(C)n(CC2CCCN2c2ncnc3sccc23)n1 (centres undefined) | 1.91 |
| CCC(=O)Nc1cccc(OCC(=O)N(C)CCCC2CCCO2)c1 (centres undefined) | 11.8 |
| O=C1CCCCCN1Cc1cccc(OC(F)F)c1 | 3.82 |
| COc1ccccc1-c1cccc(C2CCCN(C3CCOCC3)C2)n1 (centres undefined) | -7.08 |
| Cc1cc(C)c(-n2cccn2)c(CN2CCOCC(CN(C)C)C2)c1 (centres undefined) | -0.542 |
| Cc1ccc(C(=O)NCCC2CCN(C)CC2)cc1N(C)S(C)(=O)=O | -4.15 |
| CN(C)C(=O)c1cncnc1-c1ccc(CNC(=O)C2CCCO2)cc1 (centres undefined) | -0.401 |
| CCn1cnnc1CN(C)C(=O)c1cc(COc2cccc(F)c2)[nH]n1 | -0.905 |
| Cc1c(NC(=O)NCCO)cccc1OC1CCCC1 | -2.68 |
| Cc1cncnc1C1CCN(C(=O)C2(C)CCCCN2C)CC1 (centres undefined) | 17 |
| COCC1(C(=O)N[C@H]2CN(c3noc(C)n3)C[C@@H]2C2CC2)CCC1 | -1.21 |
| CC1CN(CC(=O)NCc2ccc(F)cc2)CCN1c1nccs1 (centres undefined) | 10.2 |
| CC(=O)N1CCCC1CCc1ccc(Cl)nn1 (centres undefined) | 12.8 |

Source: ChEMBL document CHEMBL3988442, “University of Dundee, Small-Polar-MMV Screening Library” (2021)
